Source: the supplement of paper PMC3334620
Whole data set: some 33,000 sequences, median “E-score (-0.5 to 0.5)” near -0.035, cut for the highest 2% near 0.34. The sample as a whole holds a higher share of the highest values than the screen did.

molecular target: T1, Mot3 (UniProt P54785); assay: PBM E-score (8-mer binding enrichment) (E-score (-0.5 to 0.5)); higher = stronger / more preferred TF binding; details: protein concentration: 200 nM; construct: GST-full length
T1 sequence: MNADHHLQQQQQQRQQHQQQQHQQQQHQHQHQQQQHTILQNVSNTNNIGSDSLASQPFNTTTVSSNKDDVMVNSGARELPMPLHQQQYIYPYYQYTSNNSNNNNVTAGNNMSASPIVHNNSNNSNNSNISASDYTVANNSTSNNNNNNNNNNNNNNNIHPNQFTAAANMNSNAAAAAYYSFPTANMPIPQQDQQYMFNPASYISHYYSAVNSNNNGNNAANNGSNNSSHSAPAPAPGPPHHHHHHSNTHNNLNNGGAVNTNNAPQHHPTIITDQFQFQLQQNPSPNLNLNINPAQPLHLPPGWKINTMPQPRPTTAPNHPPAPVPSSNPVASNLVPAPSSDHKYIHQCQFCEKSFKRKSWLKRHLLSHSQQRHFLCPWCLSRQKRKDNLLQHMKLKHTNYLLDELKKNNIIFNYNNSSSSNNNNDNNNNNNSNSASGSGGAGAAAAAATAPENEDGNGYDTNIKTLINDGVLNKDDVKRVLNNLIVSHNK
Summary of the method: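 Bound GST-tagged yeast transcription factors, applied at about 100-200 nM to double-stranded universal all-10-mer Agilent arrays, were detected with fluorescent anti-GST. Scans were normalised with masliner. A modified Wilcoxon-Mann-Whitney statistic, the E-score, was assigned to each ungapped eight-base word pooled with its reverse complement by the Universal PBM Analysis Suite.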

Row | Sequence | PBM E-score
1 | TCGTAGAA | 0.0868
2 | ACCAGTAA | 0.016
3 | CTACATGC | 0.355
4 | CCTACACG | 0.336
5 | CTAAGGCC | -0.0134
6 | TAGGCTCA | 0.109
7 | ACTGTAAG | 0.0605
8 | GCGTAATA | 0.308
9 | CAAGAGGA | 0.038
10 | GATCTAGC | -0.194
11 | ATAGGCAT | 0.412
12 | TAATGTCA | 0.139
13 | TATCTTAA | 0.153
14 | AGGTTCAT | -0.0206
15 | ATCAGGCA | 0.481
16 | ATGTGTAC | 0.285
17 | CGAATAAC | 0.0678
18 | ACAAATCT | 0.103
19 | GAAAGGAA | 0.29
20 | CCCATGTA | 0.377
21 | AACCTGAC | -0.0317
22 | AGAAGGCT | -0.0686

Row | Sequence | PBM E-score
23 | CAGAAAAG | -0.0566
24 | GCATTACC | 0.0719
25 | CTCGGCTA | -0.0141
26 | ATGTAATA | 0.405
27 | AACTACCG | -0.0555
28 | ATTAACAC | 0.384
29 | AATTGCCC | 0.0147
30 | GAAATGTA | 0.0874
31 | CGTAGGAC | -0.166
32 | CGCGTGAA | 0.172
33 | ATACATAT | 0.359
34 | ACGGCGTG | 0.0736
35 | TCAACACA | 0.353
36 | CCCCTTGC | -0.152
37 | GGCAGGAA | 0.419
38 | ACGGTACG | -0.0434
39 | ACTACGTG | 0.0857
40 | CTGCAAGA | 0.0551
41 | AGAAACGA | 0.0178
42 | ATGCTGCC | -0.0402
43 | AAAGGTAT | 0.102
44 | AAACATGT | 0.374

Row | Sequence | PBM E-score
45 | GACTGATA | -0.216
46 | CATGTCGG | 0.222
47 | ATAACATA | 0.344
48 | GGAAGGAA | 0.384
49 | GGGCATAC | -0.186
50 | ATCCTGAA | 0.0408
51 | CTACTGGA | -0.174
52 | CAGGGACG | 0.0493
53 | AATCAGGT | 0.153
54 | ACAGGAAG | 0.0333
55 | GTCATGTA | 0.356
56 | GGGCACTA | 0.0732
57 | AGGCTCCG | 0.223
58 | CTGTAACA | 0.182
59 | CGGAAAAA | 0.0869
60 | CCGAAGAC | -0.306
61 | AAGTGTAC | 0.0824
62 | AACCAAAT | 0.127
63 | AAGAACGG | -0.266
64 | GCTGGACC | -0.332
65 | AGCACGTA | 0.136
66 | AGGAGGCG | -0.163

Row | Sequence | PBM E-score
67 | AGTCTGAA | -0.204
68 | ACACGATG | 0.199
69 | GCTCGGAC | -0.172
70 | CTTGTAAC | 0.281
71 | GTTACGCA | 0.207
72 | AAGCACGG | 0.0983
73 | GGCCTGTA | 0.148
74 | AAGGCATA | 0.321
75 | ATACATCC | 0.201
76 | CTCGATAC | 0.24
77 | AACACATA | 0.312
78 | ACGAGAAC | 0.0296
79 | CTTAGCCC | -0.079
80 | CGTACATA | 0.305
81 | CACGGTCA | 0.212
82 | GTGGCCTA | 0.0303
83 | CTACCAGA | 0.0177
84 | AAACCTCG | -0.21
85 | ACTGGTGG | -0.246
86 | CGCTAAAG | -0.0919
87 | CCATTACA | 0.337
88 | ACCAGGCT | -0.06

Row | Sequence | PBM E-score
89 | ACCTGCGA | 0.0659
90 | GTTAGGCA | 0.454
91 | CCAGTGTA | 0.0502
92 | ACACCTGG | 0.104
93 | AGGCACGG | 0.491
94 | AGTTTACA | 0.363
95 | CACCAGAG | -0.0278
96 | AAGGCATC | 0.381
97 | CGGCATTC | -0.249
98 | CTACACAA | 0.29
99 | AATACACG | 0.394
100 | AACAGCTC | -0.162
101 | TATTTCAA | 0.159
102 | GCAAGGGA | -0.155
103 | GTCATGGA | -0.179
104 | GCAAGGAA | 0.211
105 | ACCTTGTA | 0.338
106 | AAGGCAAA | 0.479
107 | AAACGTGG | -0.0479
108 | CAGTGTAA | 0.225
109 | GTGGTCTA | -0.279
